Assay [1] in a line: Primary qHTS for inhibitors of nuclear receptor binding SET domain protein 2 (NSD2) in an isogenic RCH-ACV NSD2 p.E1099K mutant (9B) (AID 1645876).
Assay [2] in a line: Primary qHTS for inhibitors of nuclear receptor binding SET domain protein 2 (NSD2) in an RCH-ACV wild type WT cells (2C) (AID 1645877).

Records with an inconclusive call do not appear. A number with no mark means an inactive call. Calls of active or inactive are those of the source. Calls follow the shape of the dose curve; as a rule, active = well fitted curve in the direction sought with a large enough effect; inconclusive = small, poorly fitted or top-dose-only effect, or another doubt; inactive = no such curve, though single readings can be large; an effect the other way counts as inactive or inconclusive.
% is scaled to controls: 0 for no effect and ±100 for the full control effect.
Also: nearly all actives have a fitted effect of over 70% in size.

Regarding `CC12CCC3c4ccc(O)cc4CCC3C1CCC2OC1OC(C(=O)O)C(O)C(O)C1O` (centres undefined), the Potency entry in assay [1] and in assay [2] was “inactive” throughout.
As to `C=C1CC[C@@H]2[C@](C)(CO[C@@H]3O[C@H](CO)[C@@H](O)[C@H](O)[C@H]3O)CCC[C@@]2(C)[C@@H]1CCC1=CCOC1=O`, the Potency entry in assay [1] and in assay [2] was “inactive” in each case.
On to `COC(=O)C1=COC(OC2OC(CO)C(O)C(O)C2O)C2C1CC(OC(=O)C(O)CC(=O)O)C2C` (centres undefined), for which the Potency result in assay [1] and in assay [2] was “inactive” in each case.
Regarding `COc1cc(N2CCC(O)CC2)ccc1Nc1cc(Nc2ccccc2S(=O)(=O)C(C)C)c2cc[nH]c2n1`, the Potency result in assay [1] and in assay [2] was “inactive” in each case.
In the case of `COc1cc(C2Oc3c(OC)cc(/C=C/C(=O)OC[C@H]4O[C@@H](OC(C)(C)C(=O)O)[C@H](O)[C@@H](O)[C@@H]4O)cc3C2CO)ccc1O` (some centres undefined), the Potency entry in assay [1] and in assay [2] was “inactive” each time.
With `C/C=C/C=C/C=C/C(=O)O[C@@H]1C=C(CO)C(O)(C(=O)O)[C@@]2(C)CCCC(C)(C)[C@H]12` (some centres undefined), the Potency entry in assay [1] and in assay [2] was “inactive” in each case.
As for `Cn1ccnc1CCOC(c1cc2nccc(C(=O)O)c2[nH]1)c1ccccc1Cl` (centres undefined), the Potency entry in assay [1] and in assay [2] was “inactive” each time.
Regarding `Cc1nn(C)c2c1C(c1ccc(C(F)(F)F)cc1)C(C#N)=C(N)O2` (centres undefined), the Potency result in assay [1] and in assay [2] was “inactive” throughout.
Regarding `CCC/C=C/C(=O)O[C@H]1CC(C)(C)CC2[C@]13[C@H](O)O[C@@]21CCC2[C@@]4(C)CC[C@H](O[C@@H]5O[C@H](C(=O)O)[C@@H](O)[C@H](O[C@@H]6O[C@H](CO)[C@H](O)[C@H](O)[C@H]6O[C@@H]6O[C@@H](C)[C@H](O)[C@@H](O)[C@H]6O[C@@H]6OC[C@](O)(CO)[C@H]6O)[C@H]5O[C@@H]5O[C@H](CO)[C@H](O)[C@H](O)[C@H]5O)C(C)(C)C4CC[C@@]2(C)[C@]1(C)C[C@H]3OC(C)=O` (some centres undefined), the activity change, negative = viability loss in assay [1] is -22.9% [at 9.23 µM]. Also, the activity change, negative = cell killing in assay [2] was -16.1% [at 9.23 µM].
Take `COc1cc(/C=C/C(=O)OC2[C@H](O)CC(O)(C(=O)O)C[C@H]2O)ccc1O` (some centres undefined): the Potency result in assay [1] and in assay [2] was “inactive” in each case.
In the case of `O=C1[C@H](O[C@@H]2O[C@H](CO)[C@@H](O)[C@H](O)[C@H]2O)Oc2ccccc2N1O`, the Potency result in assay [1] and in assay [2] was “inactive” each time.
In the case of `CC(=O)N[C@H]1[C@H](O[C@H]2CC[C@@]3(C)C(CC[C@]4(C)C3CC=C3C5CC(C)(C)CC[C@]5(C(=O)O)[C@H](O[C@@H]5O[C@H](CO)[C@@H](O)[C@H](O)[C@H]5O)C[C@]34C)C2(C)C)O[C@H](CO[C@@H]2OC[C@H](O)[C@H](O)[C@H]2O[C@@H]2OC[C@@H](O)[C@H](O)[C@H]2O)[C@@H](O)[C@@H]1O` (some centres undefined), the activity change, negative = viability loss in assay [1] is -9.03% [at 9.23 µM]. Further, the activity change, negative = cell killing in assay [2] is -14.8% [at 9.23 µM].

The values above are taken from PubChem BioAssay (NCATS).
